# From the supplement of paper PMC8728848
# Shown is part of a subset that was picked to be rich in the strongest signals.
# B1: PRKCE (Homo sapiens), Q02156 (protein)
# chain: MVVFNGLLKIKICEAVSLKPTAWSLRHAVGPRPQTFLLDPYIALNVDDSRIGQTATKQKTNSPAWHDEFVTDVCNGRKIELAVFHDAPIGYDDFVANCTIQFEELLQNGSRHFEDWIDLEPEGRVYVIIDLSGSSGEAPKDNEERVFRERMRPRKRQGAVRRRVHQVNGHKFMATYLRQPTYCSHCRDFIWGVIGKQGYQCQVCTCVVHKRCHELIITKCAGLKKQETPDQVGSQRFSVNMPHKFGIHNYKVPTFCDHCGSLLWGLLRQGLQCKVCKMNVHRRCETNVAPNCGVDARGIAKVLADLGVTPDKITNSGQRRKKLIAGAESPQPASGSSPSEEDRSKSAPTSPCDQEIKELENNIRKALSFDNRGEEHRAASSPDGQLMSPGENGEVRQGQAKRLGLDEFNFIKVLGKGSFGKVMLAELKGKDEVYAVKVLKKDVILQDDDVDCTMTEKRILALARKHPYLTQLYCCFQTKDRLFFVMEYVNGGDLMFQIQRSRKFDEPRSRFYAAEVTSALMFLHQHGVIYRDLKLDNILLDAEGHCKLADFGMCKEGILNGVTTTTFCGTPDYIAPEILQELEYGPSVDWWALGVLMYEMMAGQPPFEADNEDDLFESILHDDVLYPVWLSKEAVSILKAFMTKNPHKRLGCVASQNGEDAIKQHPFFKEIDWVLLEQKKIKPPFKPRIKTKRDVNNFDQDFTREEPVLTLVDEAIVKQINQEEFKGFSYFGEDLMP
# Key:
# Assay in all cases: glycan array binding signal (z-score within array); higher = stronger binding
# Conditions in all cases: glycan notation: IUPAC condensed, linker removed
# [1] = biological target: Fuc(a1-2)Gal(b1-3)GalNAc(b1-4)[Neu5Ac(a2-3)]Gal(b1-4)Glc
# How it was run: (§1)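 Glycan array data came from 3228 arrays in the Consortium for Functional Glycomics database, and only arrays with an available protein sequence were kept. Glycan names were put into IUPAC-condensed notation, and columns mapping to the same glycan were averaged. The binding signal is a within-array Z-score, averaged across arrays of one protein sequence run at different concentrations or buffers and across linkers. A negative Z-score can be read as non-binding.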
# [2] = biological target: Fuc(a1-2)Gal(b1-3)[Fuc(a1-4)]GlcNAc
# How it was run: as §1
# [3] = biological target: Fuc(a1-2)Gal(b1-3)[Fuc(a1-4)]GlcNAc(b1-2)Man(a1-3)[Fuc(a1-2)Gal(b1-3)[Fuc(a1-4)]GlcNAc(b1-2)Man(a1-6)]Man(b1-4)GlcNAc(b1-4)GlcNAc
# How it was run: as §1
# [4] = biological target: Fuc(a1-2)Gal(b1-4)Glc6S
# How it was run: as §1
# [5] = biological target: Fuc(a1-2)Gal(b1-4)GlcNAc(b1-3)Gal(b1-4)GlcNAc(b1-3)Gal(b1-4)GlcNAc
# How it was run: as §1
# [6] = biological target: Fuc(a1-2)Gal(b1-4)[Fuc(a1-3)]GlcNAc(b1-3)[Neu5Ac(a2-6)Gal(b1-4)GlcNAc(b1-6)]Gal(b1-4)Glc
# How it was run: as §1
# [7] = biological target: Fuc(a1-2)Gal6S(b1-4)Glc6S
# How it was run: as §1
# [8] = biological target: Fuc(a1-2)[Gal(a1-3)]Gal(b1-3)GlcNAc
# How it was run: as §1
# [9] = biological target: Fuc(a1-2)[Gal(a1-3)]Gal(b1-3)GlcNAc(b1-3)GalNAc
# How it was run: as §1
# [10] = biological target: Fuc(a1-2)[Gal(a1-3)]Gal(b1-4)GlcNAc(b1-2)Man(a1-3)[Fuc(a1-2)[Gal(a1-3)]Gal(b1-4)GlcNAc(b1-2)Man(a1-6)]Man(b1-4)GlcNAc(b1-4)GlcNAc
# How it was run: as §1
# [11] = biological target: Fuc(a1-2)[Gal(a1-3)]Gal(b1-4)GlcNAc(b1-6)GalNAc
# How it was run: as §1
# [12] = biological target: Fuc(a1-2)[GalNAc(a1-3)]Gal(b1-3)GlcNAc
# How it was run: as §1
# [13] = biological target: Fuc(a1-3)[Gal(b1-4)]GlcNAc(b1-4)Gal(b1-4)[Fuc(a1-3)]GlcNAc(b1-4)Gal(b1-4)[Fuc(a1-3)]GlcNAc
# How it was run: as §1
# [14] = biological target: Gal(a1-2)Gal
# How it was run: as §1
# [15] = biological target: Gal(b1-3)GalNAc
# How it was run: as §1
# [16] = biological target: Gal(b1-3)GlcNAc
# How it was run: as §1
# [17] = biological target: Gal(b1-3)GlcNAc(b1-3)Gal(b1-4)GlcNAc(b1-6)[Gal(b1-3)GlcNAc(b1-3)]Gal(b1-4)Glc
# How it was run: as §1
# [18] = biological target: Gal(b1-3)GlcNAc(b1-3)Gal(b1-4)[Fuc(a1-3)]GlcNAc(b1-6)[Gal(b1-3)GlcNAc(b1-3)]Gal(b1-4)Glc
# How it was run: as §1
# [19] = biological target: Gal(b1-4)GalNAc(b1-3)[Fuc(a1-2)]Gal(b1-4)GlcNAc
# How it was run: as §1
# [20] = biological target: Gal(b1-4)GlcNAc(b1-2)Man(a1-3)[Gal(b1-4)GlcNAc(b1-2)][GlcNAc(b1-4)]Man(b1-4)GlcNAc(b1-4)GlcNAc
# How it was run: as §1
# [21] = biological target: Gal(b1-4)GlcNAc(b1-2)Man(a1-3)[GlcNAc(b1-2)Man(a1-6)]Man(b1-4)GlcNAc(b1-4)GlcNAc
# How it was run: as §1
# [22] = biological target: Gal(b1-4)GlcNAc(b1-2)Man(a1-6)Man(b1-4)GlcNAc(b1-4)GlcNAc
# How it was run: as §1
# [23] = biological target: Gal(b1-4)GlcNAc(b1-2)Man(a1-6)[GlcNAc(b1-2)Man(a1-3)]Man(b1-4)GlcNAc(b1-4)GlcNAc
# How it was run: as §1
# [24] = biological target: Gal(b1-4)GlcNAc(b1-3)Gal(b1-4)GlcNAc
# How it was run: as §1
# [25] = biological target: Gal(b1-4)GlcNAc(b1-3)Gal(b1-4)GlcNAc(b1-3)Gal(b1-4)GlcNAc
# How it was run: as §1
# [26] = biological target: Gal(b1-4)GlcNAc(b1-3)Gal(b1-4)[Fuc(a1-3)GlcNAc(b1-6)]Gal(b1-4)Glc
# How it was run: as §1
# [27] = biological target: Gal3S(b1-4)GlcNAc6S
# How it was run: as §1
# [28] = biological target: Gal3S4S(b1-4)GlcNAc
# How it was run: as §1
# [29] = biological target: Gal6S(b1-4)GlcNAc6S
# How it was run: as §1
# [30] = biological target: GalNAc(b1-3)Gal(a1-4)Gal(b1-4)GlcNAc(b1-3)Gal(b1-4)Glc
# How it was run: as §1
# [31] = biological target: GalNAc4S6S(b1-4)GlcNAc
# How it was run: as §1
# [32] = biological target: GlcA(b1-3)GlcNAc
# How it was run: as §1
# [33] = biological target: GlcNAc(b1-3)[GlcNAc(b1-4)][GlcNAc(b1-6)]GlcNAc
# How it was run: as §1
# [34] = biological target: Kdn(a2-3)Gal(b1-3)GalNAc
# How it was run: as §1
# [35] = biological target: Kdn(a2-3)Gal(b1-3)GlcNAc
# How it was run: as §1
# [36] = biological target: Neu5Ac(a2-3)Gal(b1-3)GalNAc6S
# How it was run: as §1
# [37] = biological target: Neu5Ac(a2-3)Gal(b1-4)GlcNAc(b1-2)Man(a1-3)[Neu5Ac(a2-3)Gal(b1-4)GlcNAc(b1-2)Man(a1-6)]Man(b1-4)GlcNAc(b1-4)[Fuc(a1-6)]GlcNAc
# How it was run: as §1
# [38] = biological target: Neu5Ac(a2-3)Gal(b1-4)GlcNAc(b1-3)Gal(b1-4)[Fuc(a1-3)]GlcNAc
# How it was run: as §1
# [39] = biological target: Neu5Ac(a2-6)Gal(b1-4)GlcNAc(b1-2)Man(a1-3)[Gal(b1-4)GlcNAc(b1-2)Man(a1-6)]Man(b1-4)GlcNAc(b1-4)GlcNAc
# How it was run: as §1
# [40] = biological target: Neu5Ac(a2-6)Gal(b1-4)GlcNAc(b1-2)Man(a1-3)[GlcNAc(b1-2)Man(a1-6)]Man(b1-4)GlcNAc(b1-4)GlcNAc
# How it was run: as §1
# [41] = biological target: Neu5Ac(a2-6)GlcNAc(b1-4)GlcNAc
# How it was run: as §1
# [42] = biological target: Neu5Ac(b2-6)Gal(b1-4)GlcNAc
# How it was run: as §1
# [43] = biological target: Neu5Gc(a2-6)GalNAc
# How it was run: as §1
binder,measurement,setting,value
B1,glycan array binding signal (z-score),[1],-0.414
same,glycan array binding signal (z-score),[2],-0.08
same,glycan array binding signal (z-score),[3],3.82
same,glycan array binding signal (z-score),[4],0.01
same,glycan array binding signal (z-score),[5],-0.376
same,glycan array binding signal (z-score),[6],-0.275
same,glycan array binding signal (z-score),[7],3.89
same,glycan array binding signal (z-score),[8],-0.168
same,glycan array binding signal (z-score),[9],0.498
same,glycan array binding signal (z-score),[10],-0.355
same,glycan array binding signal (z-score),[11],4.32
same,glycan array binding signal (z-score),[12],-0.107
same,glycan array binding signal (z-score),[13],-0.315
same,glycan array binding signal (z-score),[14],0.035
same,glycan array binding signal (z-score),[15],-0.389
same,glycan array binding signal (z-score),[16],-0.364
same,glycan array binding signal (z-score),[17],-0.234
same,glycan array binding signal (z-score),[18],-0.277
same,glycan array binding signal (z-score),[19],0.061
same,glycan array binding signal (z-score),[20],-0.146
same,glycan array binding signal (z-score),[21],2.61
same,glycan array binding signal (z-score),[22],-0.31
same,glycan array binding signal (z-score),[23],1.3
same,glycan array binding signal (z-score),[24],-0.365
same,glycan array binding signal (z-score),[25],0.155
same,glycan array binding signal (z-score),[26],-0.176
same,glycan array binding signal (z-score),[27],6.34
same,glycan array binding signal (z-score),[28],8.77
same,glycan array binding signal (z-score),[29],3.2
same,glycan array binding signal (z-score),[30],-0.217
same,glycan array binding signal (z-score),[31],-0.211
same,glycan array binding signal (z-score),[32],-0.247
same,glycan array binding signal (z-score),[33],4.39
same,glycan array binding signal (z-score),[34],-0.132
same,glycan array binding signal (z-score),[35],-0.38
same,glycan array binding signal (z-score),[36],-0.364
same,glycan array binding signal (z-score),[37],-0.386
same,glycan array binding signal (z-score),[38],-0.192
same,glycan array binding signal (z-score),[39],0.571
same,glycan array binding signal (z-score),[40],3.58
same,glycan array binding signal (z-score),[41],-0.318
same,glycan array binding signal (z-score),[42],-0.121
same,glycan array binding signal (z-score),[43],-0.342
